Compounds with a hit are over-represented: about 1.8% of the library has one in this group of screens.
TLR9-MyD88 block = inhibitors of TLR9-MyD88 association in cells, primary screen, cell-based, CHO, BLA complementation, fluorescence; CCF4 FRET ratio; inhibition, % at 4.98 µM; hit rate 0.21% among 340,000;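 active = inhibition above the mean over all tested compounds plus 3 SD, cut at about 21% in these data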;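 note: 0% = DMSO only wells and 100% = clavulanate BLA inhibitor control wells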
Target sequence (Q99836 whole entry, looked up): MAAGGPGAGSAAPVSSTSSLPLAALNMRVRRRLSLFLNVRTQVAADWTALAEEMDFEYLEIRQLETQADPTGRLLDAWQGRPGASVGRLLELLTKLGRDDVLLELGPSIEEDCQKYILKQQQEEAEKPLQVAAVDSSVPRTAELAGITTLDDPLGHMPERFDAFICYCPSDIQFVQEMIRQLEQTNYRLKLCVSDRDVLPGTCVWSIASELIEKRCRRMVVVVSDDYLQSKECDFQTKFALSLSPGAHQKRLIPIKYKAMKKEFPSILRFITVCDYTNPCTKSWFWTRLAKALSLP
Target sequence (Q9NR96 whole entry, looked up): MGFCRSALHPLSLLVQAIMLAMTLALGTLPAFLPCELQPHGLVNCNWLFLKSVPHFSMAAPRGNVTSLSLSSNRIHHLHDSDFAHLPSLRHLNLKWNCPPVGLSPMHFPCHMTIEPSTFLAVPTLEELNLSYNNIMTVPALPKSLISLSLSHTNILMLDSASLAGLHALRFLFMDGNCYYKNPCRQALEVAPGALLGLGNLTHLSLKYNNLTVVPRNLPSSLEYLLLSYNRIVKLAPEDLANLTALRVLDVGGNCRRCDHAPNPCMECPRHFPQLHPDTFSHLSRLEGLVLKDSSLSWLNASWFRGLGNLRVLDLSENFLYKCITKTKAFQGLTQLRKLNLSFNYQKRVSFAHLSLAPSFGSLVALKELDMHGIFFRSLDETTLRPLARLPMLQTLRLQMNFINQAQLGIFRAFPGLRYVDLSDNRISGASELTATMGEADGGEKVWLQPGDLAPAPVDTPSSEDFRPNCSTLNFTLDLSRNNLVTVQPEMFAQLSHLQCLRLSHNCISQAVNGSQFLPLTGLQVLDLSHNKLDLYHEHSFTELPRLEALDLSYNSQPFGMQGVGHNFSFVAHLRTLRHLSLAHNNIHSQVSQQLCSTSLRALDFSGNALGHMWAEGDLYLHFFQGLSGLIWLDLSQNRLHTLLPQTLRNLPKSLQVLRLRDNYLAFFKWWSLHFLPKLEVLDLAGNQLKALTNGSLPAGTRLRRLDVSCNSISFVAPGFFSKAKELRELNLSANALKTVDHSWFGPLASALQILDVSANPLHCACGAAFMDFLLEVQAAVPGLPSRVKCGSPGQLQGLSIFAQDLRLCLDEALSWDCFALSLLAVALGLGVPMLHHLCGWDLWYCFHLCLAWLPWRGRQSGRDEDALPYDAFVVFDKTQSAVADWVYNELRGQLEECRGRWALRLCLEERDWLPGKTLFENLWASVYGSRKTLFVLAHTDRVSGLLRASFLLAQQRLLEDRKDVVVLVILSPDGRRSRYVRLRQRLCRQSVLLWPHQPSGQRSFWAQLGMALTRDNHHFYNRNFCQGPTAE
Mcl1 Noxa PPI = Mcl-1/Noxa binding inhibitors, primary screen, biochemical, TR-FRET, 1536-well | TR-FRET Mcl-1/Noxa peptide binding, 2 h | Induced myeloid leukemia cell differentiation protein Mcl-1 (Homo sapiens), Q07820 | hit rate 1.5% among 220,000 | inhibition, % at 21.7 µM;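 active = compounds that cut the protein-peptide binding signal by more than 50% relative to plate controls in a single-dose test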;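 note: His-tagged Mcl-1 with rhodamine Noxa BH3 peptide and terbium anti-His antibody; 0% = Mcl-1 plus Noxa peptide wells and 100% = peptide-only wells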
Mcl1 Bid PPI = Mcl-1/Bid binding inhibitors, primary screen, biochemical, TR-FRET, 1536-well; TR-FRET Mcl-1/Bid-Dy647 peptide binding; hit rate 0.97% among 220,000; inhibition, % at 21.7 µM; AID 1021, 2008; Induced myeloid leukemia cell differentiation protein Mcl-1 (Homo sapiens), Q07820;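 active = compounds that cut the binding signal by more than half at the single screening dose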;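 note: His-tagged Mcl-1 with europium anti-His antibody binding Bid BH3 peptide; 0% = Mcl-1 plus peptide wells and 100% = peptide-only wells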
Mcl-1 Bim block = inhibitors of Bim peptide binding to Mcl-1, primary screen, biochemical, bead-based flow cytometry, multiplex; Induced myeloid leukemia cell differentiation protein Mcl-1 (Homo sapiens), Q07820; Bim peptide-Mcl-1 binding; inhibition, % at 10 µM; hit rate 0.1% among 190,000; in the data active = inhibition above about 40%;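 note: 0% = no compound tracer wells and 100% = peptide blocker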
TLR4-MyD88 BLA = inhibitors of TLR4-MyD88 association in cells, primary screen, cell-based, HeLa CL3-4, BLA complementation, FRET ratio; Toll-like receptor 4 (Homo sapiens) + Myeloid differentiation primary response protein …; HeLa CL3-4 TLR4/MyD88 BLA complementation; inhibition, % at 8.4 µM; hit rate 0.18% among 200,000; AID 861, 2007; in the data active = inhibition above about 25%;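 note: 0% = vehicle and 100% = reference inhibitor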
NOD2 RIPK2 PPI = NOD2-RIPK2 binding disruptors in cells, primary screen, fluorescence, CHO cells, BLA complementation; AID 624267, 2012; CCF4 ratio; hit rate 0.38% among 360,000; inhibition, % at 4.98 µM; Receptor-interacting serine/threonine-protein kinase 2 (Homo sapiens), O43353; in the data active = inhibition above about 21%;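 note: 0% = vehicle only and 100% = reference blocker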
NOD2-RIPK2 conf = NOD2-RIPK2 binding disruptors, retest, confirmation, fluorescence, CHO cells, BLA complementation, triplicate | shares compounds with NOD2 RIPK2 PPI | CCF4 FRET | inhibition, % at 4.98 µM | hit rate 70% among 1,200;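 active = mean inhibition across replicates above a set limit taken from the earlier primary screen, cut at about 21% in these data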;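 note: 0% = DMSO-only wells and the high end = clavulanate BLA-blocked wells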
BLA counter = hits BLA reporter in NOD2-RIPK2 inhibitor counterscreen; AID 624371; hit rate 57% among 1,200; inhibition, % at 4.98 µM; shares compounds with NOD2 RIPK2 PPI; CHO BLA reporter, CCF4 FRET ratio;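 active = mean inhibition above the low-control mean inhibition plus three low-control SD, cut at about 11% in these data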;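 note: 0% = DMSO only wells and 100% = clavulanate high control wells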
Starred values were filed as active, the others as inactive; nt = not tested or not shown.

SMILES	TLR9-MyD88 block	Mcl1 Noxa PPI	Mcl1 Bid PPI	Mcl-1 Bim block	TLR4-MyD88 BLA	NOD2 RIPK2 PPI	NOD2-RIPK2 conf	BLA counter
COc1ccc(O)c(/C=N/NC(=S)NCCc2ccccc2)c1	16	nt	nt	nt	nt	26*	29*	23*
Cc1cc(C)c2sc(N(CCCN(C)C)C(=O)c3ccc(S(=O)(=O)N4CCc5ccccc5C4)cc3)nc2c1	14	nt	nt	nt	nt	24*	30*	17*
COc1cc(-c2coc3c(C(=O)NCc4ccc(C(F)(F)F)cc4)cccc23)ccc1O	nt	nt	nt	nt	nt	-1	nt	nt
COc1ccc(OCC(=O)NNC(=O)C(=O)N2CCCC2)cc1	0	-3	-14	0	-1	3	nt	nt
C=C1C(=O)OC2CC1C(O)CC(C)=CCCC(C)=CC(O)CC2C (stereo not drawn)	1	nt	nt	nt	nt	23*	19	13*
O=C(NCCN1CCCC1=O)C1CCC(=O)N(CCc2cccc(F)c2)C1 (stereo not drawn)	2	nt	nt	nt	nt	-8	nt	nt
Cc1ccc(S(=O)(=O)c2ccc([N+](=O)[O-])cn2)cc1	-5	nt	nt	nt	nt	70*	54*	-3
CNC(=O)c1nnsc1S(=O)(=O)c1ccc(Cl)cc1	41*	21	7	-2	13	85*	80*	9
CN1CCc2c(sc3c2C(=O)NC(c2ccco2)N3)C1 (stereo not drawn)	0	24	-24	-1	-10	3	nt	nt
O=c1oc(-c2ccccc2)cc(Cl)c1Cl	-2	nt	nt	nt	nt	60*	57*	1
Cc1cccc(C)c1NC(=O)C(CCc1ccccc1)n1c(=O)c(-c2cc3ccccc3[nH]2)nc2ccccc21 (stereo not drawn)	nt	nt	nt	nt	nt	45*	41*	67*
O=C(CSc1ccccc1F)NC(=O)c1ccccc1Br	3	nt	nt	nt	nt	-1	nt	nt
O=C(CC(O)(CC(=O)OCc1ccccc1)C(=O)OCc1ccccc1)OCc1ccccc1	-2	nt	nt	nt	nt	-5	nt	nt
Cc1c(C(=O)OCC(=O)c2ccc3c(c2)OCCO3)oc2ccccc12	0	-14	-13	-1	0	26*	-3	-3
CCCC(/C=C/c1ccc(OC(C)=O)cc1)=C1/c2ccccc2C(=O)N1c1ccccc1	13	nt	nt	nt	nt	25*	20	28*
CCOC(=O)C1=CC[C@@H](c2ccccc2)N(S(=O)(=O)c2ccc(C)cc2)[C@H]1C#N	nt	nt	nt	nt	nt	44*	16	-2
O=C(CN1CCN(S(=O)(=O)c2cc(C(F)(F)F)ccc2Cl)CC1)N1CCc2ccccc2C1	1	nt	nt	nt	nt	4	nt	nt
CCOC(=O)CC(NC(=O)c1cc2cccc(OC)c2oc1=O)c1ccc(OC)cc1 (stereo not drawn)	-3	nt	nt	nt	nt	-9	nt	nt
Cc1cc(NC(=O)CS(=O)(=O)c2ccc(Cl)cc2)no1	-20	nt	nt	nt	nt	-6	nt	nt
Cc1nc2nc[nH]n2c(=O)c1NS(=O)(=O)c1ccc(F)cc1	-6	25	1	0	0	-3	nt	nt
Cc1cc(NS(=O)(=O)c2ccc(NC(=O)COc3ccc(Br)cc3)cc2)nc(C)n1	-1	nt	nt	nt	nt	-5	nt	nt
COc1ccc(CNC(=O)CSc2nc3[nH]ncc3c(=O)n2-c2ccccc2Br)cc1	nt	10	-8	-3	-6	nt	nt	nt
O=C(Nc1ccc(S(=O)(=O)N2CCCCCC2)cc1)c1[nH]ncc1[N+](=O)[O-]	26*	nt	nt	nt	nt	29*	14	10
O=C(c1ccccc1)C(O)c1ccccc1 (stereo not drawn)	0	nt	nt	nt	nt	-5	nt	nt
Cc1ccccc1CN(C)CCS(=O)(=O)c1cc(Cl)ccc1Cl	-8	nt	nt	nt	nt	28*	-2	-4
SMILES	TLR9-MyD88 block	Mcl1 Noxa PPI	Mcl1 Bid PPI	Mcl-1 Bim block	TLR4-MyD88 BLA	NOD2 RIPK2 PPI	NOD2-RIPK2 conf	BLA counter
CC(C)(C)OC(=O)n1cccc1/C=C1\c2ccccc2C(=O)N1c1ccccc1	-2	nt	nt	nt	nt	41*	6	5
CCC(CC)c1nnc(NC(=O)COc2ccc3c(C)cc(=O)oc3c2)s1	-5	-55	-107	0	0	-8	nt	nt
CC(NC(=O)C1CCCN1C(=O)OC(C)(C)C)C(=O)OCc1ccccc1 (stereo not drawn)	nt	nt	nt	nt	nt	-5	nt	nt
CC(=O)Nc1ccc(NC(=O)c2cc(-c3ccc(F)cc3C)n[nH]2)cc1	nt	nt	nt	nt	nt	28*	-21	-8
Cc1nc([N+](=O)[O-])c(Br)n1Cc1ccc(Cl)c(Cl)c1	8	8	-5	-1	13	23*	43*	-4
CCc1cc(SC#N)cc(C)c1NC(=O)CCl	7	45	-32	-3	-12	24*	25*	-5
O=C(/C=C/c1cccs1)N1CCCCC1	nt	7	-20	0	-4	-19	nt	nt
CCOC(=O)C(C)N1C(=O)S/C(=C\c2ccc(-c3ccccc3C(=O)O)o2)C1=O (stereo not drawn)	-1	nt	nt	nt	nt	23*	12	21*
NS(=O)(=O)c1ccc(Nc2nc(-c3ccc(F)cc3)cs2)cc1	nt	11	-29	-2	-3	4	nt	nt
CCCCC(=O)OCC(=O)N1N=C(c2c[nH]c3ccccc23)C(O)C1c1ccc(OC)cc1 (stereo not drawn)	5	nt	nt	nt	nt	-1	nt	nt
Cc1cc2[nH]c(=O)cc(-c3ccccc3)n2n1	-11	nt	nt	nt	nt	14	nt	nt
CCC(C)Sc1cccc(-c2nc3cnccn3c2NC2CCCCC2)c1 (stereo not drawn)	22*	nt	nt	nt	nt	34*	28*	42*
Cc1cc(C)nc(N/N=C/C2=C(N3CCOCC3)C(=C\c3ccc(Cl)cc3)/CC2)n1	9	36	-117	-5	-4	-5	nt	nt
O=c1c2ccccc2sc2ccccc12	-6	nt	nt	nt	nt	-3	nt	nt
COc1ccc(/C=N/NC(=O)CCOc2ccccc2C)cc1OC	4	5	-20	-5	7	0	nt	nt
COC(=O)c1ccc2nc(-c3ccc(Cl)cc3)c(Cc3cccc(Cl)c3)n2c1	nt	nt	nt	nt	nt	-11	nt	nt
CCCCCNC(=O)C(c1ccncc1)n1c(=O)c(-c2cc3ccccc3[nH]2)nc2ccccc21 (stereo not drawn)	nt	nt	nt	nt	nt	50*	51*	69*
COc1ccc(C(C)=O)cc1CSc1nc2ccccc2c(=O)n1-c1ccccc1C	-3	-4	41	-2	11	24*	-2	-2
Cc1ccc(-c2cc(C(F)F)nc(S(C)(=O)=O)n2)cc1	15	4	18	-3	4	23*	18	-2
